Reference: publication PMC7819943, “Rice protein-binding microarrays: a tool to detect cis-acting elements near promoter regions in rice”
In all, about 68,000 sequences were measured (“fluorescence intensity (a.u.)”: median about 9,100, highest 2% from about 16,000 on). This is one part of a sample in which the highest values are shown more often than they occur.

What follows are sequences tested against OsWRKY34 (Oryza sativa, UniProt Q0JBA9 1-250) (assay: protein-binding microarray (RPBM); PBS, 2% BSA, 51.3 ng/ul salmon testes DNA, 50 uM zinc acetate, 200 nM TF, 25 C, 1 h; high values mean tight binding). Settings: protein: recombinant; tags: N-terminal polyhistidine and DsRed monomer fusion (pET32a); label: CyDye5-dUTP incorporated in the synthesized complementary strand; 3' TTTTT single-stranded linker to array surface; dsDNA, one strand shown.
Outline: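 Ni–NTA purification followed expression in E. coli BL21-CodonPlus of transcription factors fused N-terminally to a polyhistidine tag and DsRed. At 200 nM in PBS with 2% BSA, salmon testes DNA and 50 µM zinc acetate, the protein was incubated for 1 h at 25 °C with a custom Agilent array that had been primer-extended with Cy5-dUTP and blocked with 2% BSA. After washing, the array was read on an Axon 4000B scanner. The binding signal is per-feature fluorescence intensity in arbitrary units.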

OsWRKY34, sequence (Q0JBA9 entry or part of it): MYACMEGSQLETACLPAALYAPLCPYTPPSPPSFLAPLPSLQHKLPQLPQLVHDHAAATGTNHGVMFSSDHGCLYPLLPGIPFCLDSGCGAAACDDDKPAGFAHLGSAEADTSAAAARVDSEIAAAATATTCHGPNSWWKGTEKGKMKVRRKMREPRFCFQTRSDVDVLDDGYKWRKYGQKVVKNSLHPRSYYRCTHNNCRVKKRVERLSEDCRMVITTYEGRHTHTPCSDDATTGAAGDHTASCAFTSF

Sequence	binding signal
TCCTTTTCTTTTCTTTTATTTTTTTTTGTTTTTTCCCGTTCGGAGTCACCTAGTGCAG	8300 fluorescence intensity (a.u.)
TTCGTGCACGCGGTCCATGCACCAGCCACCATTCCCTTCGCGGAGTCACCTAGTGCAG	8350 fluorescence intensity (a.u.)
TTACAACAAAACTAAGTAGGGGTGGGTATTTGCAACAAAACGGAGTCACCTAGTGCAG	17600 fluorescence intensity (a.u.)
TTCGTCTCCGTTTCGTCTTCTTCTTCTTCTTCTTCTTCGGCGGAGTCACCTAGTGCAG	8790 fluorescence intensity (a.u.)
ATGGGGTGTTTTTTTTTTCGCTATATTCTCTTAGAACTGTCGGAGTCACCTAGTGCAG	18000 fluorescence intensity (a.u.)
TATCCGTTCGCGTCCCCGCCCTCGCTTCGCCGCGGCAATGCGGAGTCACCTAGTGCAG	9720 fluorescence intensity (a.u.)
AACTGAATTGTTGGTTTTTTCGGTTTTCGGTTGTCAGTTCCGGAGTCACCTAGTGCAG	11900 fluorescence intensity (a.u.)
CCTCGACCGTCCCCAACCGACGACCCCGTGGTCACGCTCCCGGAGTCACCTAGTGCAG	10900 fluorescence intensity (a.u.)
GTGTGGAGGTGGTGGGGAGTGTGAGGAGAGGGAGGGGATGCGGAGTCACCTAGTGCAG	18000 fluorescence intensity (a.u.)
AGTAGCATTTGTTGACTTGTTGTATTCTTCTAGCCTTTTTCGGAGTCACCTAGTGCAG	13800 fluorescence intensity (a.u.)
CCCGACCAAACACTACGAACTCTTCTACCTTCTTTGTTTCCGGAGTCACCTAGTGCAG	12600 fluorescence intensity (a.u.)
GGGGAGGGAGCCGGGCGGGATTCAGCCATGAGGAGGAGGGCGGAGTCACCTAGTGCAG	9050 fluorescence intensity (a.u.)
GGGTGGGGAGGTGGTGGTCGTCGGGCAGGTGGGGAGGATGCGGAGTCACCTAGTGCAG	23900 fluorescence intensity (a.u.)
ATTTTCAAAATATTTGACACTGTTGACTTTTTAGTACATACGGAGTCACCTAGTGCAG	9840 fluorescence intensity (a.u.)
TAGTATTTTTTTCCTTGGTTTTGTTTCTATCTCCTCTGACCGGAGTCACCTAGTGCAG	9480 fluorescence intensity (a.u.)
TCCACTATGGCCATCCTGATATCTTTGATCGTCTTTTCCACGGAGTCACCTAGTGCAG	17500 fluorescence intensity (a.u.)
TCGCCGGCGGAGGAGTTGGTGTGGAGAGGGCGGGGAGATGCGGAGTCACCTAGTGCAG	9560 fluorescence intensity (a.u.)
CTGCGGCCCGGCGGGAGTGGGAGGGGCGGCGGGCCGGACCCGGAGTCACCTAGTGCAG	9720 fluorescence intensity (a.u.)
ATTTTTGTCTTGAGTTAACACCGTCACGTTGCCTTCACGGCGGAGTCACCTAGTGCAG	9960 fluorescence intensity (a.u.)
ACAGCCTATATACACTACTCACTCCGTCTCAGAATATAAGCGGAGTCACCTAGTGCAG	8900 fluorescence intensity (a.u.)
GCGCTTCTGACCACCACGTGCATTTCCATTTCCCGCTGCACGGAGTCACCTAGTGCAG	12700 fluorescence intensity (a.u.)
CCTCTGGTCACGCATTCTACACAGAATCTCTGGTTTTCCCCGGAGTCACCTAGTGCAG	9500 fluorescence intensity (a.u.)

Sequence	binding signal
GACCCACCACCACCACCACGCCGCGAGCACGCGAGCGAACCGGAGTCACCTAGTGCAG	8880 fluorescence intensity (a.u.)
CTCTGTCCTATTGGAACATTTCTCTGAAGCAACACCATATCGGAGTCACCTAGTGCAG	9340 fluorescence intensity (a.u.)
TTTCACTTGCTTGTTTTTCATGTCCACACTTCCCAACTCACGGAGTCACCTAGTGCAG	16600 fluorescence intensity (a.u.)
CCACACTTGCCCGCTACCCACTCTGATCTATCTCCACTGTCGGAGTCACCTAGTGCAG	9630 fluorescence intensity (a.u.)
AGGCGAGCGAGACGGCGGCGGGCGGGCGGGGCGGGCGACGCGGAGTCACCTAGTGCAG	14800 fluorescence intensity (a.u.)
CACATCAAATTTATTTTCTCCCAAAATGAGGCGCGCAACACGGAGTCACCTAGTGCAG	8670 fluorescence intensity (a.u.)
TGATTTTTTTTTTGTTTCACAGTGCACAGACCAATGTTTCCGGAGTCACCTAGTGCAG	8320 fluorescence intensity (a.u.)
TTTGTTCTCTTTTATATGTAACACTTGCATATTTACCTTCCGGAGTCACCTAGTGCAG	8980 fluorescence intensity (a.u.)
GGGTCGGTTTCTCTCTTGCTGTCTTCTCGATCGATCGATGCGGAGTCACCTAGTGCAG	20200 fluorescence intensity (a.u.)
GGTGTGATATATCTGGTTTTGTGGTTCGGTGGGGTAATTCCGGAGTCACCTAGTGCAG	22000 fluorescence intensity (a.u.)
ACTTTCCTACACACAAACTTTCAACTTTTTCATCACATCGCGGAGTCACCTAGTGCAG	8900 fluorescence intensity (a.u.)
GGGTGGGTTGATTTGATAGACTTCTTTTGCTTTTGATAAACGGAGTCACCTAGTGCAG	29100 fluorescence intensity (a.u.)
GACACATCTTAGTTTCATGAATTTGCACAAGAATTGCATGCGGAGTCACCTAGTGCAG	10800 fluorescence intensity (a.u.)
GGCCTCATTCTGGGATCGTTTTATGGTGGGGTTATCGTTACGGAGTCACCTAGTGCAG	20600 fluorescence intensity (a.u.)
TGTTTGGTGCTGTCGGTACATGGGTGGTGGTTTTTTCTTTCGGAGTCACCTAGTGCAG	17500 fluorescence intensity (a.u.)
ACGCAGGGGAGGGAGGGAGCGGTGGTGGTGGCGGCGGCGCCGGAGTCACCTAGTGCAG	14000 fluorescence intensity (a.u.)
TCTTTTGAGCACCCCACTGGCCATGGTCTTTTATCGTCCCCGGAGTCACCTAGTGCAG	8490 fluorescence intensity (a.u.)
CTTTGGCTTCTTGCCTACCGCGTTCTTGGTGATCGTTGGTCGGAGTCACCTAGTGCAG	8270 fluorescence intensity (a.u.)
CGTACCTTCTCTGTTGAATCTCCTGTTCGCTTTTCTGTTACGGAGTCACCTAGTGCAG	9160 fluorescence intensity (a.u.)
AAGTACTCCCTCCGTATTTTAATGTATGACGCCGTTGACTCGGAGTCACCTAGTGCAG	9690 fluorescence intensity (a.u.)
CCCGTGTCTTCCCAACCACGTTGACCACGACTTTTTCGTTCGGAGTCACCTAGTGCAG	9480 fluorescence intensity (a.u.)
TTTACATATAATTTTCTTTAGGGTTTTATAGCTTTTTTAACGGAGTCACCTAGTGCAG	8600 fluorescence intensity (a.u.)

Sequence	binding signal
TTCGGTTTTTCTCTTCATCATTTCTCTTTATTTCTTTCTCCGGAGTCACCTAGTGCAG	9290 fluorescence intensity (a.u.)
TTTACATATCTATCTTTTTTTTTTGTTTTTTCTCGCTTTTCGGAGTCACCTAGTGCAG	8460 fluorescence intensity (a.u.)
GAATCCACCGCATTTTTCCGCCGCCCCACGCGGCGCCACCCGGAGTCACCTAGTGCAG	19700 fluorescence intensity (a.u.)
TCTTGATTGGTTGTTTTGGTTTGTTTCTTATTTATGTTTGCGGAGTCACCTAGTGCAG	8920 fluorescence intensity (a.u.)
TCTCACTCTCGAGCCATCGTCTTCAGCTCGCTCATTACTGCGGAGTCACCTAGTGCAG	9030 fluorescence intensity (a.u.)
CAAATTACTACTACCTCCGTCCCAAAATAATTGCATTTCTCGGAGTCACCTAGTGCAG	8950 fluorescence intensity (a.u.)
GGCGGAGGGAGGGAGGGGAAGTCGGTGGTGAGGTGGCGTGCGGAGTCACCTAGTGCAG	12900 fluorescence intensity (a.u.)
TTTACCTCTCTGCCGGCCTTTGCACGCTTGTAGCCCACCACGGAGTCACCTAGTGCAG	9670 fluorescence intensity (a.u.)
GACTTTTTAGCATATGTTTGACCGTTCGTCTTATTCAAAACGGAGTCACCTAGTGCAG	10600 fluorescence intensity (a.u.)
CCACGACACCGCTTCCAGCCCACGCAACCCTCGAACAATGCGGAGTCACCTAGTGCAG	8170 fluorescence intensity (a.u.)
GTGGTTGGTTGGTGCGGTTGCGGCGGGTGATCGAACGATGCGGAGTCACCTAGTGCAG	12100 fluorescence intensity (a.u.)
AACAGCTCTCGATCTGATCGTCCCCACACCGCACGCTGACCGGAGTCACCTAGTGCAG	9930 fluorescence intensity (a.u.)
TGCTCTCTCTCGTGTGGTCTGGTCCGCGCGCTCGTGTATACGGAGTCACCTAGTGCAG	9150 fluorescence intensity (a.u.)
TGGTGTTGTTGGTGTCGTCTTGTTCTTGTTTGTGTTTTCTCGGAGTCACCTAGTGCAG	15900 fluorescence intensity (a.u.)
ATGTTTACGTGCAACACATTATGGTTCTCTTCTCTGTAAACGGAGTCACCTAGTGCAG	8230 fluorescence intensity (a.u.)
GAATTCATACTTTTTCCTATATTTATCTTTGGCCTTAATCCGGAGTCACCTAGTGCAG	8560 fluorescence intensity (a.u.)
TTGGTCTCTCCTCGTCGCTGGGGTTCTTTGTTCTTGTAGTCGGAGTCACCTAGTGCAG	10000 fluorescence intensity (a.u.)
TAATGGAAAAAATTGTTTAAAAAAGGTCAAATAGTAAAAACGGAGTCACCTAGTGCAG	58800 fluorescence intensity (a.u.)
ACTTTTTAACCAACGTTTGACCATTCGTCTTATTCAAATTCGGAGTCACCTAGTGCAG	10600 fluorescence intensity (a.u.)
TATATCCTATCTCTCACTTCACTCATATAGTGGTTAACTCCGGAGTCACCTAGTGCAG	9570 fluorescence intensity (a.u.)
